Assay outcomes deposited in PubChem BioAssay by several laboratories.
Most compounds without a hit are left out; they make up all but 3% or so of the library.
EBV LMP1 NFkB = Epstein-Barr LMP1 NF-kappaB reporter inhibition; LMP1-induced NF-kappaB luciferase reporter cells, luminescence; inhibition, % at 12.5 µM; 350,000 tested, 0.69% active; in the data active means inhibition above about 41%;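 further: 0% = neutral control wells and 100% = reference inhibitor control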
Peg3 prom inh-1 = Peg3 promoter activity inhibition; 360,000 tested, 1.7% active; inhibition, % at 20 µM; HeLa PEG-Prom luciferase reporter, luminescence, overnight;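 active means inhibition of at least 50% at 20 µM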
CF NFkB block = blocks PAF-induced NF-kB reporter in cystic fibrosis cells | KKLEB NF-kB-GFP reporter, GFP fluorescence overnight | inhibition, % at 5 µM | 360,000 tested, 0.86% active | AID 588850;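 active means at least 50% inhibition at 5 µM, scaled per plate between neutral and stimulator controls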;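 further: PAF is a Pseudomonas aeruginosa culture filtrate used as stimulus; plate controls were PAF-stimulated DMSO wells for no effect and unstimulated DMSO wells for full effect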
KKLEB tox = reduces viability of KKLEB cystic fibrosis airway cells. AID 602141. activity change (cytotoxicity), % at 5 µM. KKLEB CF airway cells viability, ATPlite luminescence, overnight; stronger effect = lower value; cells stimulated with P. aeruginosa culture filtrate. 360,000 tested, 0.36% active;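 active means corrected activity change at or below -50% at 5 µM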
TRPM1 prom inh = MITF TRPM1 promoter inhibition in SK-MEL-5 cells | SK-MEL-5 TRPM1 promoter luciferase, 24 h | inhibition, % at 12.5 µM | 330,000 tested, 0.83% active | AID 488899;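 active means mean inhibition across replicates of 60% or more, whatever share of single replicates reaches that level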
HIF-2a inh = HIF-2a inhibition; inhibition, % at 18.8 µM; 360,000 tested, 0.72% active; 786-0 RCC cells HIF-2a reporter, luciferase luminescence, overnight; AID 624352;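 active means inhibition of the luminescence signal of 40% or more relative to plate controls, in a single-dose primary screen at 18.75 µM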
Peg3 prom inh-2 = confirmation of Peg3 promoter inhibitors; shares compounds with Peg3 prom inh-1; HeLa PEG-Prom luciferase reporter, luminescence, overnight; inhibition, % at 20 µM; 1,300 tested, 84% active;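 active means at 20 µM dose, 40% or more inhibition averaged across four replicates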
Numbers without * were called inactive.

How did O=C(COC(=O)Cc1n[nH]c(=O)c2ccccc12)Nc1c(Br)cc([N+](=O)[O-])cc1Br do in these assays?
EBV LMP1 NFkB: 0; Peg3 prom inh-1: 3; CF NFkB block: -4; KKLEB tox: 5; TRPM1 prom inh: 21; HIF-2a inh: 0

How did Cc1cccc(N2CCN(C(=O)C3CCN(c4ncnc5c4nc4n5CCCCC4)CC3)CC2C)c1 (configuration not stated) do in these assays?
EBV LMP1 NFkB: 19; Peg3 prom inh-1: 55*; CF NFkB block: -8; KKLEB tox: -9; TRPM1 prom inh: 43; HIF-2a inh: 1; Peg3 prom inh-2: 43*

What do the screens show for `Cc1ccc(-c2nn(-c3ccccc3)cc2CSC(=N)N)cc1`?
EBV LMP1 NFkB: 2; Peg3 prom inh-1: 101*; CF NFkB block: -8; KKLEB tox: -6; TRPM1 prom inh: 3; HIF-2a inh: -26; Peg3 prom inh-2: 41*

What do the screens show for `CN1CCC2(CC1)N=C(c1ccc(F)cc1)C(=S)N2C(=O)c1ccc(C(C)(C)C)cc1`?
EBV LMP1 NFkB: -1; Peg3 prom inh-1: 70*; CF NFkB block: 1; KKLEB tox: 0; TRPM1 prom inh: 14; HIF-2a inh: -12; Peg3 prom inh-2: 84*

What do the screens show for `O=C(c1ccoc1)N1CCN(c2cc(-c3cccnc3)nc3cc(-c4cccc(Cl)c4)nn23)CC1`?
EBV LMP1 NFkB: -6; Peg3 prom inh-1: 54*; CF NFkB block: 4; KKLEB tox: -1; HIF-2a inh: -6; Peg3 prom inh-2: 29

Results for CN(C)CCCn1c(SCC(=O)Nc2nc(-c3cccc(Br)c3)cs2)nc2ccccc2c1=O ?
EBV LMP1 NFkB: -17; Peg3 prom inh-1: 104*; CF NFkB block: 6; KKLEB tox: -20; TRPM1 prom inh: 63*; HIF-2a inh: -32

What do the screens show for `Cc1cc(C(=O)N2CCC2(C)C(=O)O)c(C)o1` (configuration not stated)?
Peg3 prom inh-1: -9; CF NFkB block: -20; KKLEB tox: 7; HIF-2a inh: 12

What do the screens show for `C[C@H](CO)N1C[C@H](C)[C@@H](CN(C)Cc2ccncc2)OCc2cnnn2CCCC1=O`?
EBV LMP1 NFkB: 6; Peg3 prom inh-1: -12; CF NFkB block: -26; KKLEB tox: -11; HIF-2a inh: -6

What do the screens show for `CN1C/C(=C/c2cccnc2)C(=O)/C(=C/c2cccnc2)C1`?
EBV LMP1 NFkB: 1; Peg3 prom inh-1: 87*; CF NFkB block: 57*; KKLEB tox: 1; TRPM1 prom inh: 100*; HIF-2a inh: 33; Peg3 prom inh-2: 2

Results for COc1ccc(-n2cc(CNC3CCN(C)CC3)c(-c3cccc(F)c3)n2)cc1 ?
EBV LMP1 NFkB: -5; Peg3 prom inh-1: 52*; CF NFkB block: 14; KKLEB tox: -7; TRPM1 prom inh: -1; HIF-2a inh: -3; Peg3 prom inh-2: 60*

How did COCCNC(=O)C1(C)CCCN(C(=O)c2c(-c3ccccc3)noc2C)C1 (configuration not stated) do in these assays?
Peg3 prom inh-1: 3; CF NFkB block: -3; KKLEB tox: 15; HIF-2a inh: 17

Results for C[C@H](CO)N1C[C@H](C)[C@@H](CN(C)Cc2cccnc2)Oc2ncc(-c3cccc(C#N)c3)cc2C1=O ?
EBV LMP1 NFkB: 2; Peg3 prom inh-1: -9; CF NFkB block: 10; KKLEB tox: -4; HIF-2a inh: 14

How did Oc1ccc(C[C@H]2CN([C@@H](Cc3ccccc3)CN3CCC[C@@H]3CN3C(=S)NC[C@@H]3Cc3ccccc3)C(=S)N2CC2CCCCC2)cc1 do in these assays?
Peg3 prom inh-1: -1; CF NFkB block: 24; KKLEB tox: -10; HIF-2a inh: 0

What do the screens show for `COc1ccc(CNC(=O)COC(=O)CCCOc2ccc(Cl)cc2Cl)cc1OC`?
EBV LMP1 NFkB: 1; Peg3 prom inh-1: -2; CF NFkB block: 6; KKLEB tox: 5; TRPM1 prom inh: 3; HIF-2a inh: 31

Results for CCc1ccc(O)c(CNCCNCc2cc(CC)ccc2O)c1 ?
EBV LMP1 NFkB: 27; Peg3 prom inh-1: 91*; CF NFkB block: -3; KKLEB tox: -27; TRPM1 prom inh: 49; HIF-2a inh: 28; Peg3 prom inh-2: 92*

What do the screens show for `CCCCNC(=O)c1nc(C2CCNCC2)oc1-c1ccccc1`?
HIF-2a inh: 0

Results for COc1ccc(C2NCCc3c2[nH]c2ccccc32)cc1COc1ccc(F)cc1 (configuration not stated) ?
EBV LMP1 NFkB: -10; Peg3 prom inh-1: 97*; CF NFkB block: 33; KKLEB tox: -28; TRPM1 prom inh: 22; HIF-2a inh: 7; Peg3 prom inh-2: 98*

What do the screens show for `Cc1nn(CC(=O)NCc2ccc(OC(C)C)cc2)c(=O)c2cc(-c3ccccc3)nn12`?
EBV LMP1 NFkB: 3; Peg3 prom inh-1: 51*; CF NFkB block: 8; KKLEB tox: -3; TRPM1 prom inh: 5; HIF-2a inh: 10; Peg3 prom inh-2: 15

Results for O=C(COc1ccc(S(=O)(=O)N2CCOCC2)cc1)NCCc1ccc(Cl)cc1 ?
EBV LMP1 NFkB: 1; Peg3 prom inh-1: -5; CF NFkB block: 3; KKLEB tox: 3; HIF-2a inh: 12

How did CC(=O)NC(c1ccc2ccccc2c1)c1ccc2cccnc2c1O (configuration not stated) do in these assays?
EBV LMP1 NFkB: 49*; Peg3 prom inh-1: 64*; CF NFkB block: -43; KKLEB tox: -3; TRPM1 prom inh: 49; HIF-2a inh: 29; Peg3 prom inh-2: 71*

What do the screens show for `COc1cccc2c1C(=O)c1c(O)c3c(c(O)c1C2=O)C[C@@](O)(C(=O)CO)C[C@@H]3O[C@H]1C[C@H](N)[C@@H](O)[C@H](C)O1`?
EBV LMP1 NFkB: 76*; Peg3 prom inh-1: 94*; CF NFkB block: 70*; KKLEB tox: -54*; TRPM1 prom inh: 83*; HIF-2a inh: 4

What do the screens show for `N#CC1=C(N)Oc2n[nH]c(-c3cccs3)c2C1C1C=CCCC1` (configuration not stated)?
EBV LMP1 NFkB: 7; Peg3 prom inh-1: 31; CF NFkB block: 18; KKLEB tox: -2; TRPM1 prom inh: 10; HIF-2a inh: 27

How did COCCCN1C(=O)C(CC(=O)NCc2ccco2)CC(C(=O)N(C(C)C)C(C)C)=C1C (configuration not stated) do in these assays?
Peg3 prom inh-1: 2; CF NFkB block: -17; KKLEB tox: -5; HIF-2a inh: 4

How did CC(C)CN1C(=O)CSCC1(C)C(=O)Nc1ccc2c(c1)OCCO2 (configuration not stated) do in these assays?
HIF-2a inh: 0

How did COc1ccc(C(O)(CCC(C)C)C(CN2CCOCC2)c2ccccc2)cc1 (configuration not stated) do in these assays?
EBV LMP1 NFkB: 11; Peg3 prom inh-1: 59*; CF NFkB block: 11; KKLEB tox: -4; TRPM1 prom inh: 10; HIF-2a inh: 10; Peg3 prom inh-2: 47*
